# The OligoGym collection
# Target: ZNF512B
# Test: pooled miR-30 sensor sort-seq; sequence = guide strand
# Details: shRNA
# Also: reference of the scale not given here.
row,Sequence,sensor-assay potency score (higher = more potent)
1,TTGCTGACCACAATGGGCCTGC,0.0376
2,TACTTGAGCCCGTAGATGCTGG,-0.743
3,TGAGTTTGGACACTTCACCCTC,-0.0834
4,TTCGTAACTGTCACAAGCTTTG,-1.03
5,TTGGACTTGAACTGCTTCCGGC,-0.182
6,TTGAAGGGCATCAAGCTTCTGC,0.255
7,TTCGGAACCAGTTCTCTGCGTG,-0.0926
8,TAGTGTGGTAGTTGAGGCCGGC,-0.21
9,TTTTTCTTCCCTTCTGTCTTGT,0.00205
10,TTTCGTAACTGTCACAAGCTTT,-0.797
11,TTGCTGACTCCCACCTTCCGGC,-0.809

# Target: ZNF517
# Test: as above
# Details: shRNA
row,Sequence,sensor-assay potency score (higher = more potent)
1,TTCTGGTGCTGCAGCAGCCGGG,-1.68
2,TCGTTCAGCGTGTAGCTCCTGC,-0.267
3,TCCTTGTGAAGTACACAGCCAC,-1.39
4,TTTGGCAACAAGAAAGCCTAGT,0.561
5,TGCTCGTTGAGGGTGAACCTGC,-1.07
6,TCTTCCTGCAGAACCCTTGGGG,-0.177
7,TTCTCTGCAGAGGAGACTCCAT,-1.52
8,TCGTTGAGGGTGAACCTGCGGC,-0.629
9,TTGTATCTGAACGCCTTGCCGC,-1.19
10,TTGAGGGTGAACCTGCGGCAGA,-1.5
11,TTGTGAAGTACACAGCCACATC,-1.38
12,TTCAGCGTGTAGCTCCTGCGGA,-0.596

# Target: ZNF543
# Test: as above
# Details: shRNA
row,Sequence,sensor-assay potency score (higher = more potent)
1,TTCTTTTTAAACACTTTCCCGC,-0.356
2,TGTAGTGTCGAATGAAACCTGG,-0.172
3,TTTCACTCCAGTGTGAATCTGT,0.767
4,TTTTTAAACACTTTCCCGCATT,-0.669
5,TTCACTTGAGTGTGAATCCGTT,-0.0362
6,TTCAGAACTCATTTTCTCCAGC,0.596
7,TCTTTGTACATACACCATCATC,-1.6
8,TAGGAATTTTTCTCTTCGCGAA,-0.467
9,TAATCTTTGTACATACACCATC,-0.698
10,TTGTACATACACCATCATCTGA,-0.467
11,TTCTGTGTAATCTTTGTACATA,-0.793
12,TTCTGTTGAAACTTGTTTCTGT,0.852

# Target: ZNF548
# Test: as above
# Details: shRNA
row,Sequence,sensor-assay potency score (higher = more potent)
1,AATTCCATTGTGCTCAACCAGG,-1.53
2,TAACCTCTGACACTCCTACAGA,-0.754
3,ATTTGTAATCATTTTGTCCAGT,-0.192
4,TGTCTAACAAATGTGGAGCTGT,0.213
5,TGTCTCACTAGGGTGGACCTTC,-0.0557
